Results taken from PubChem BioAssay (NCATS).
Records with an inconclusive call do not appear. Unmarked numbers belong to inactive results. The source made the active and inactive calls. Calls come from the whole dose curve; as a rule, active = well fitted cell-killing curve with a large enough effect; inconclusive = small, poorly fitted or top-dose-only effect; inactive = flat fitted curve, though single readings scatter.

Assay: Quantitative highthroughput screen to assess conditional lethalithy of P12 Ichikawa cells grown in RPMI1640 with dialyzed fetal bovine serum (RPMI+ds) (AID 1963880); note: nearly all actives have a fitted effect of over 35% in size
Conditions: ATP luminescence, 48 h; Potency: P12-Ichikawa viability; series mostly up to 45.8 µM; viability: at the top concentration
Source text: Assay Provider: Jason Cantor Ph.D.
Department of Biochemistry
University of Wisconsin-Madison, Madison, WI, USA
Chemical screening studies have identified drug sensitivities across hundreds of cancer cell lines but most putative therapeutics fail to translate. Discovery and development of drug candidates in models that more accurately reflect nutrient levels in human blood is a major challenge. Here we performed high-throughput screens in conventional versus Human Plasma-Like Medium (HPLM) to identify compounds that were "missed" when screening using the artificial culture condition. Sets of conditional anticancer compounds spanned phases of clinical development and included non-oncology drugs were assessed. […] We also traced conditional phenotypes for several chemotherapeutics to availability of HPLM-specific metabolites and confirmed others for compounds whose reported targets are encoded by nonessential genes. Our findings establish generalizable strategies for exploiting conditional lethality in HPLM to reveal therapeutic candidates and mechanisms of action in cancer cells.
Described herein are the results of each viability screens against three cell lines: NOMO1 (an acute myeloid leukemia cell line); P12-Ichikawa (a T-cell acute lymphoblastic leukemia); and SEM (a B-cell ALL). Each assay was screened using 3 different cell culture media: homemade human plasma-Like medium with 10% dialyzed fetal bovine serum (HPLM+ds); RPMI1640 with 10% untreated FBS and 5mM glucose (RPMI+s); and RPMI1640 with 10% dialyzed fetal bovine serum and 5 mM glucose (RPMI+ds).
PROTOCOL TABLE (as described by Inglese J, Shamu CE and Guy RK. 2007)
SEQUENCE No. (e.g., 1, 2, 3, etc.); […] (e.g., Cells, Incubation, Reagent, etc.); VALUE and DESCRIPTION.
1; Cells; 5 uL; white, solid bottom 1536-well Greiner assay plate.
2; Compounds; 23 nL; Kalypsis pin tool (Wako USA) equipped with a 1536-well pin head to transfer to the assay plates.
3; Incubation; 48 hours; 37C incubation.
4; Reagent; 3 uL; CellTiter Glo (Promega).
5; Incubation; 5 min, room temperature
6; Detection; Luminescence, Viewlux PerkinElmer.
NOTES (numbers refer to Sequence numbers above)
1. Briefly, 5 ul of cell reagent was dispensed using a Multidrop Combi Dispenser. The NOMO1 and SEM cells were plated at 500 cells/well and the P12-Ichikawa line at 1000 cells/well.
2. After seeding the cells, 23 nL of MIPE 4.1 library compounds (in DMSO) were added to each plate using a Kalypsys 1536 Pintool dispenser. Bortezomib at final concentration of […] and DMSO were added to each plate as positive and negative controls respectively. For each screen, MIPE 4.1 compounds were added over an eleven-point concentration range […] in 3-fold dilutions.
3. Each plate was covered with a stainless steel gasketed lid to prevent evaporation and incubated for 48 hour at 37C, 95% relative humidity, and 5% CO2.
4-5. Three microliter CellTilter-GloTM luminescent substrate mix (Promega) reagent was added to the assay plate and incubated at room temperature for 5 min.
6. The luminescence signal was measured using a ViewLux (PerkinElmer) multiplate reader with a 2 second exposure time per plate. Data for each compound were normalized as percent viability such that measurements for DMSO and the empty well controls in each plate were defined as 100% and 0%, respectively.
Potency is the fitted concentration of half-maximal effect.

Compound | viability | Potency
CC(C)(C)c1cc(C=C(C#N)C#N)cc(Br)c1O | 94% | 
NCC1(CC(=O)O)CCCCC1 | 110% | 
CC(C)(C)[C@]1(O)C[C@@H]2OC(=O)C[C@@]23C(=O)O[C@@H]2OC(=O)[C@H](O)C213 (stereo not given in full) | 99.7% | 
CN(C)CCc1ccc(O)cc1 | 100% | 
C[C@](O)(CS(=O)(=O)c1ccc(F)cc1)C(=O)Nc1ccc(C#N)c(C(F)(F)F)c1 | 86.7% | 
CCOc1ccccc1-n1c(C(C)N2CCN(C(=O)COc3ccc(Cl)cc3)CC2)nc2ccccc2c1=O (stereo not given) |  | 1.05 µM (active)
Clc1ccccc1C(c1ccccc1)(c1ccccc1)n1cccn1 | 100% | 
COc1ccc(C(CN(C)C)C2(O)CCCCC2)cc1 (stereo not given) | 99.4% | 
CCOC(=O)c1c(C(C#N)=CN)c2ccc(Cl)c(Cl)c2n1C | 98.7% | 
CN1C(=O)CCS(=O)(=O)C1c1ccc(Cl)cc1 (stereo not given) | 91.2% | 
C[C@]12CCC(=O)C(O)=C1CC[C@@H]1[C@H]3CCC(=O)[C@@]3(C)CC[C@@H]12 | 96.4% | 
CC(C)N[C@@H]1CCn2c(=O)[nH]c3cccc(c32)[C@@H]1O | 98% | 
O=[N+]([O-])c1ncc[nH]1 | 94.9% | 
CC[C@@H](C(N)=O)N1CCCC1=O | 95.5% | 
C[C@@H]1CC[C@H]2[C@@H](C)C(=O)O[C@@H]3O[C@@]4(C)CC[C@H]1[C@]32OO4 | 96.3% | 
CC(=O)N(C)c1cccc(-c2ccnc3c(C(=O)c4cccs4)cnn23)c1 | 96.2% | 
O=C1CC[C@@]2(O)[C@H]3Cc4ccc(O)c5c4[C@@]2(CCN3CC2CC2)[C@H]1O5 | 95.8% | 
CCOP(=O)(OCC)C(C)NC(=O)N(CCCl)N=O (stereo not given) | 116% | 
CCCC(C)(COC(N)=O)COC(=O)NC(C)C (stereo not given) | 105% | 
COC[C@H]1OC(=O)c2coc3c2[C@@]1(C)C1=C(C3=O)C2CCC(=O)[C@@]2(C)C[C@H]1OC(C)=O (stereo not given in full) | 83% | 

Compound | viability | Potency
CSCC[C@@H](NC(=O)[C@@H](Cc1ccccc1)NC(=O)CNC(=O)CNC(=O)[C@@H](N)Cc1ccc(O)cc1)C(=O)O | 108% | 
CC1(N2CCC(n3c([C@@H]4CCCNC4)nc4ccccc43)CC2)CCCCCCC1 |  | 13.2 µM (active)
O=c1[nH]c2ccccc2n1C1CCN(Cc2ccc(-c3[nH]c4cc5ncnc5cc4nc3-c3ccccc3)cc2)CC1 | 91.7% | 
Cc1nc(-c2ccc(-c3ccc(C(=O)N4CCc5cc6c(cc54)C4(CCN(C)CC4)CO6)cc3)c(C)c2)no1 | 105% | 
C[C@]12COC(=O)C[C@@H]1CC[C@@H]1[C@H]2CC[C@@]2(C)[C@H]1CC[C@]2(C)O | 104% | 
CNCC(O)c1ccc(O)cc1 (stereo not given) | 97.4% | 
COc1ccc(C(=O)c2c(C)n(CCN3CCOCC3)c3cc(I)ccc23)cc1 |  | 8.33 µM (active)
CC(C)C[C@H](CN)CC(=O)O | 109% | 
CC[C@H]1C=CC=CC[C@@H](C)[C@H](O)[C@@](C)(O)C(=O)[C@@H](C)[C@H](O)[C@@H](C)C(=O)[C@@H](C)[C@H](O)[C@@H](C)C=CC(=O)O[C@@H]2[C@@H](C)[C@H](CC1)O[C@]1(CC[C@H](C)[C@H](C[C@@H](C)O)O1)[C@H]2C |  | 5.26 µM (active)
c1cc2c(cc1[C@H]1OC[C@H]3[C@H]1CO[C@H]3c1ccc3c(c1)OCO3)OCO2 | 104% | 
COC(=O)[C@@H](N)CCCN=C(N)N[N+](=O)[O-] | 99.6% | 
COc1ccc(CC2NCCc3cc(OC)c(OC)cc32)cc1OC (stereo not given) | 90% | 
O=C(O)c1nn(Cc2ccc(Cl)cc2Cl)c2ccccc12 | 101% | 
Cc1cccc(C)c1NC(=O)CN1CCCC1=O | 94.8% | 
O=C1C=CC[C@@H]2[C@H]3CCCN4CCC[C@@H](CN12)[C@@H]34 | 95.3% | 
Cc1ccccc1-n1c(Cn2ncc3c(N)ncnc32)nc2cccc(C)c2c1=O |  | 3.32 µM (active)
C#CCN(C)[C@H](C)Cc1ccccc1 | 96.9% | 
CNC(=O)c1ccc(N2C(=S)N(c3ccc(C#N)c(C(F)(F)F)c3)C(=O)C23CCC3)cc1F | 102% | 
NC1=NC(=O)N2CC12 (stereo not given) |  | 6.62 µM (active)
Cc1ncc(OC[C@@]2(c3cccc(F)c3)C[C@H]2C(=O)Nc2ccc(F)cn2)c(C)n1 | 87.4% | 
